# Measured values: PubChem BioAssay (NCI)
# Compounds without any hit were thinned out: in the full panel of roughly 83,000, 20% have a hit.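 Single-concentration screen, 48 h exposure, 96-well plates. Endpoint: percent growth. Below 10 = active.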 A number with no mark means an inactive call. Activity calls are given as the source filed them.
# Columns and labels:
# Assay in all cases: NCI-60 one-dose screen, 48 h (100 = growth as untreated, 0 = no growth, -100 = all killed)
# Details in all cases: 10 µM unless noted
# SK-MEL-2 melanoma = system: SK-MEL-2 melanoma
# EKVX NSCLC = system: EKVX NSCLC
# SN12C renal = system: SN12C renal
# TK-10 renal = system: TK-10 renal
# ACHN renal = system: ACHN renal
# CAKI-1 renal = system: CAKI-1 renal
# A498 renal = system: A498 renal
# CCRF-CEM leukemia = system: CCRF-CEM leukemia
# MOLT-4 leukemia = system: MOLT-4 leukemia
# SR leukemia = system: SR leukemia
# RPMI-8226 leukemia = system: RPMI-8226 leukemia
# OVCAR-8 ovarian = system: OVCAR-8 ovarian
# OVCAR-5 ovarian = system: OVCAR-5 ovarian
# OVCAR-4 ovarian = system: OVCAR-4 ovarian
# SK-OV-3 ovarian = system: SK-OV-3 ovarian
# IGROV1 ovarian = system: IGROV1 ovarian
# OVCAR-3 ovarian = system: OVCAR-3 ovarian
# HS 578T breast = system: HS 578T breast
# NCI/ADR-RES ovarian = system: NCI/ADR-RES ovarian
# UO-31 renal = system: UO-31 renal
Structure (SMILES),growth (SK-MEL-2 melanoma),growth (EKVX NSCLC),growth (SN12C renal),growth (TK-10 renal),growth (ACHN renal),growth (CAKI-1 renal),growth (A498 renal),growth (CCRF-CEM leukemia),growth (MOLT-4 leukemia),growth (SR leukemia),growth (RPMI-8226 leukemia),growth (OVCAR-8 ovarian),growth (OVCAR-5 ovarian),growth (OVCAR-4 ovarian),growth (SK-OV-3 ovarian),growth (IGROV1 ovarian),growth (OVCAR-3 ovarian),growth (HS 578T breast),growth (NCI/ADR-RES ovarian),growth (UO-31 renal)
CC[C@H](CC[C@@H](C)[C@H]1CC[C@H]2[C@@H]3/C(=C/c4cccnc4)C(=O)C4=CC(=O)CC[C@]4(C)[C@H]3CC[C@]12C)C(C)C,103%,99%,86.3%,112%,93.9%,77.9%,98.3%,43.4%,67.5%,62.4%,74.4%,64.5%,105%,100%,112%,95.6%,102%,107%,90.5%,–
CCC(c1ccc(OC)cc1)C(CC)c1ccc(O)c(CN2CCCCC2)c1 (centres undefined),79.7%,64.6%,66%,84.6%,82.3%,61.6%,72.8%,68.7%,62.7%,-3.74% (active),5.83% (active),80.4%,–,67.1%,84.9%,–,73.9%,79%,60.9%,–
C=C(C)[C@@H]1CC[C@]2(C)[C@H](CC=C3[C@@H]4CC(C)(C)CC[C@]4(C(=O)OC)CC[C@]32C)[C@@]1(C)CC/C(N)=N/O,46.6%,25.2%,36.4%,67.9%,43.8%,37%,77.7%,37.3%,6.47% (active),0.151% (active),34.9%,38.4%,90.4%,36.4%,68%,80.2%,67.2%,72.4%,-24.5% (active),–
N#CC1=C(N)Oc2c(c(N)nn2-c2ccccc2)C1c1ccc(Cl)cc1 (centres undefined),103%,90.7%,97.8%,152%,–,86.8%,97.8%,101%,98.8%,95.8%,–,95.4%,102%,105%,81.7%,84.5%,109%,97%,101%,61.2%
COc1ccc2c(c1)c(-c1nc(-c3c[nH]c4ncccc34)cs1)cn2CCCN1CCCCC1,73.6%,51.2%,58%,77.5%,–,–,66.1%,-0.15% (active),-18.9% (active),-38% (active),-33% (active),49.1%,77.4%,62.6%,61.7%,34.4%,27.8%,59.7%,58.7%,36.5%
Cc1ccc2[nH]cc(-c3nc(-c4cn(C)c5ncccc45)cs3)c2c1,89.4%,59.5%,87.8%,95%,79.6%,77.9%,72.2%,58.5%,53.3%,–,62.7%,85.8%,108%,–,102%,108%,106%,99%,66.7%,–
C=C(C)[C@@H]1CC[C@]2(C)[C@H](CC=C3[C@@H]4CC(C)(C)CC[C@]4(C=O)CC[C@]32C)[C@@]1(C)CCCN,109%,94.5%,66.7%,81.4%,88.4%,61.1%,97%,52.9%,35.5%,-31.5% (active),14.2%,–,91.8%,85.7%,94.2%,88.4%,80.1%,96%,87.2%,–
O=C1OC(c2ccc(Cl)c(Cl)c2)=C/C1=C/c1cccc([N+](=O)[O-])c1,102%,91.8%,93%,179%,100%,91.3%,101%,103%,103%,117%,99%,99.4%,96.1%,116%,96.5%,81.8%,111%,97.7%,104%,–
COC(=O)[C@]12CC[C@@H](C(=O)/C=C/c3cccnc3)[C@@H]1[C@H]1CC[C@@H]3[C@@]4(C)C/C(=C/c5cccnc5)C(=O)C(C)(C)[C@@H]4CC[C@@]3(C)[C@]1(C)CC2,-61.1% (active),-76.3% (active),-77.8% (active),-60.5% (active),-100% (active),-78.7% (active),-91.2% (active),0.953% (active),-31.3% (active),-14.1% (active),-28.7% (active),-34.3% (active),-62.7% (active),-39.2% (active),-23.1% (active),-87.9% (active),-93.2% (active),-49.1% (active),-39.4% (active),–
Cc1ccc2oc(=O)cc(-c3sc(N4CCCCC4)nc3-c3ccccc3)c2c1,93.7%,90.4%,50.2%,161%,–,–,109%,104%,97.3%,77.3%,99.9%,98.4%,102%,92.4%,86.9%,59.9%,97.2%,96.7%,98.4%,58%
CCCCC(=O)OC1CCCCC1C (centres undefined),111%,104%,94.1%,94.5%,–,94.9%,93.2%,94.3%,109%,95%,–,87%,90.9%,104%,89.4%,106%,107%,97.6%,96.7%,93.2%
Oc1ccc(CCC2CCCC(CCc3ccc(OCCF)cc3)N2)cc1 (centres undefined),104%,105%,89.6%,96.7%,99.8%,89.2%,96.9%,88.3%,76.2%,67.2%,90.8%,–,89.4%,82.9%,96%,96.2%,107%,97.5%,87.6%,–
O=C(O)/C(=C/c1ccc(O)cc1)c1ccccc1,105%,105%,96.9%,98.3%,101%,104%,93.2%,94.5%,97.5%,–,95.5%,95.7%,84.4%,98.7%,112%,99%,103%,–,94.6%,–
Cc1ccnc2c(OCc3ccccc3)cccc12,105%,78.6%,88.8%,102%,–,–,90.3%,108%,98%,101%,99.2%,115%,93.1%,72.2%,–,87.5%,92.8%,92.2%,86.1%,64.3%
C/C(Cc1ccc(Cl)cc1)=C(/c1ccc(Cl)cc1)c1ccc(OCCN2CCCC2)cc1,105%,91.2%,81.6%,96.1%,93.8%,75.9%,103%,66%,59.7%,9.32% (active),48.3%,83.8%,86%,78.4%,99%,71.8%,70.5%,79.1%,84.4%,–
Cc1cccc(C)c1NC(=O)CSC(=S)N1CCN(CCOCCO)CC1,95%,95%,105%,85.8%,–,–,103%,107%,104%,102%,108%,106%,96.9%,102%,110%,96.5%,102%,104%,99.5%,89.7%
